Measured values from PubChem BioAssay.
Calls of active or inactive are those of the source.

Columns and labels:
Albumin (Bos taurus) = Albumin (Bos taurus) (UniProt P02769); test: bovine serum albumin binders on microarray, profiling panel, artefact control for SMM control protein annotation, biochemical, small-molecule microarray, Alexa647 label, 635/667 nm fluorescence (AID 1118); details: BSA-A647 binding, fluorescence 635 nm, higher = more signal;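 also: score merges 667 nm emission intensity and signal-to-noise per printed compound spot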
[1] = small-molecule microarray binders of probe aXIP, primary screen, biochemical, NeuroSMM set, 635/667 nm fluorescence (AID 1119); details: higher = more signal, called active from +8 up or from −8 down;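 also: probe is the protein aXip251-270 applied at 1 µg/mL to compound-printed slides; binding of probe to printed compounds measured as 667 nm fluorescence plus signal to noise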
[2] = small-molecule binders of probe aNOTCH3, primary screen, biochemical, small-molecule microarray, 635/667 nm fluorescence (AID 1120); details: higher = more signal;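 also: probe is a biotin-tagged antibody raised against NOTCH3 rather than NOTCH3 protein; score merges spot fluorescence near 667 nm with spot signal to noise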
[3] = small-molecule binders of probe aNOTCH2, primary screen, biochemical, small-molecule microarray, 635/667 nm fluorescence (AID 1121); details: higher = more signal;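 also: score merges feature fluorescence read at 667 nm with its signal to noise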
[4] = target: Carbonic anhydrase 2 (Homo sapiens) (UniProt P00918); test: CAII small-molecule binders, profiling panel, biochemical, small-molecule microarray, Alexa647-labelled CAII (AID 1122); details: CAII-A647 binding fluorescence, higher = more signal
[5] = COS7 lysate on small-molecule microarray, probe aHis, 635 nm (AID 1123); details: COS7 cell lysate, fluorescence, higher = more signal;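 also: z-score combines 667nm fluorescence intensity with signal-to-noise per printed compound spot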
[6] = compound binding in COS7 lysate, probe aLAP1, primary screen, cell lysate, small-molecule microarray (AID 1124); details: probe aLAP1, fluorescence, higher = more signal;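 also: lysate comes from COS7 cells expressing LAP1 and is applied at 0.3 µg/mL; score merges spot fluorescence near 667 nm with signal-to-noise over triplicate slides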
Sam68 (KHDRBS1) = test: Sam68 small-molecule binders, primary screen, biochemical, small-molecule microarray, 635 nm fluorescence (AID 1125); details: small-molecule microarray binding, higher = more signal;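 also: score merges 667 nm channel intensity with signal to noise over triplicate slides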
[7] = test system: Chordin-like protein 2 (CHRDL2); test: CHRDL2 small-molecule binders, primary screen, biochemical, small-molecule microarray, 635 nm fluorescence (AID 1126); details: small-molecule microarray binding, fluorescence 635 nm; higher = more signal;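 also: printed compound slides probed with Chrdl2 protein at 4 µg/mL for 1 h at 4 C; score merges 667 nm emission intensity with signal to noise over three replicate slides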
[8] = target: Concanavalin-A (Canavalia ensiformis) (UniProt P02866); test: ConA small-molecule binders, primary screen, artefact control for SMM control protein annotation, biochemical, small-molecule microarray, Alexa647 label, 635 nm (AID 1127); details: ConA-A647 binding fluorescence, higher = more signal;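 also: z combines 667 nm emission intensity with signal-to-noise across three replicate slides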
[9] = anti-His antibody binders, primary screen, artefact control for SMM control protein annotation, biochemical, small-molecule microarray, 635 nm fluorescence (AID 1128); details: anti-His Alexa647 antibody binding, higher = more signal;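 also: score merges feature fluorescence with signal-to-noise for each printed compound spot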
[10] = test system: Human papillomavirus type 1a E7 protein (residues 1-88); test: HPV1a E7 small-molecule binders, primary screen, biochemical, small-molecule microarray, residues 1-88, 635 nm (AID 1129); details: small-molecule microarray binding, fluorescence 635 nm; higher = more signal
[11] = target: Focal adhesion kinase 1 (Homo sapiens) (UniProt Q05397); test: small-molecule microarray binders of FAK, primary screen, biochemical, 635/667 nm fluorescence, BSA, DTT (AID 1130); details: PTK2 binding, 635 nm fluorescence, higher = more signal;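 also: composite of spot emission at 667 nm and signal to noise over triplicate slides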
[12] = test system: Fibrinogen (Alexa647-labelled); test: fibrinogen binders on compound microarrays, profiling panel, artefact control for SMM control-protein annotation, biochemical, small-molecule microarray, 635/667 nm fluorescence (AID 1131); details: fibrinogen-A647 binding fluorescence, higher = more signal;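 also: z-score merges 667 nm fluorescence with per-spot signal-to-noise over triplicate slides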
[13] = target: Follistatin (Homo sapiens) (UniProt P19883); test: follistatin binders on small-molecule microarrays, primary screen, biochemical, small-molecule microarray, 635/667 nm fluorescence (AID 1132); details: FST binding, 635 nm fluorescence, higher = more signal
[14] = target: Fibroblast growth factor 2 (Homo sapiens) (UniProt P09038); test: FGF2 binders on small-molecule microarrays, primary screen, biochemical, small-molecule microarray, 635/667 nm fluorescence (AID 1133); details: small-molecule microarray binding, FGF2, fluorescence 635/667; higher = more signal
[15] = mitochondrial membrane potential change in A549 cells, profiling panel, cell-based, JC-1 fluorescence, basal, 24 h, 100 nL (AID 1138); details: higher = more signal;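 also: A549 lung adenocarcinoma cells under basal conditions with no added stimulus; test concentration not given here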
Lefty1 = Lefty1 binders on small-molecule microarrays, primary screen, biochemical, small-molecule microarray, 635/667 nm fluorescence (AID 1139); details: small-molecule microarray binding, fluorescence 635/667; higher = more signal
[16] = test system: wheat germ agglutinin (Triticum aestivum), Alexa647-labelled; test: wheat germ agglutinin binders on compound microarrays, profiling panel, artefact control for SMM control-protein annotation, biochemical, small-molecule microarray, 635/667 nm fluorescence (AID 1140); details: WGA-A647 binding, 635 nm fluorescence, higher = more signal;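 also: score merges 667 nm feature emission with signal to noise over triplicate slides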
[17] = target: Luciferin 4-monooxygenase (Photinus pyralis) (UniProt P08659); test: firefly luciferase enzyme inhibitors, primary screen, biochemical, luminescence, purified enzyme, 2006 set (AID 1141); details: SteadyGlo luminescence, 30 min, higher = more signal, called active from +8 up or from −8 down;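 also: cell-free assay with purified firefly luciferase at 100 ng per well in PBS; test concentration not given here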
Sequence of Luciferin 4-monooxygenase (Photinus pyralis) (P08659 whole entry, looked up): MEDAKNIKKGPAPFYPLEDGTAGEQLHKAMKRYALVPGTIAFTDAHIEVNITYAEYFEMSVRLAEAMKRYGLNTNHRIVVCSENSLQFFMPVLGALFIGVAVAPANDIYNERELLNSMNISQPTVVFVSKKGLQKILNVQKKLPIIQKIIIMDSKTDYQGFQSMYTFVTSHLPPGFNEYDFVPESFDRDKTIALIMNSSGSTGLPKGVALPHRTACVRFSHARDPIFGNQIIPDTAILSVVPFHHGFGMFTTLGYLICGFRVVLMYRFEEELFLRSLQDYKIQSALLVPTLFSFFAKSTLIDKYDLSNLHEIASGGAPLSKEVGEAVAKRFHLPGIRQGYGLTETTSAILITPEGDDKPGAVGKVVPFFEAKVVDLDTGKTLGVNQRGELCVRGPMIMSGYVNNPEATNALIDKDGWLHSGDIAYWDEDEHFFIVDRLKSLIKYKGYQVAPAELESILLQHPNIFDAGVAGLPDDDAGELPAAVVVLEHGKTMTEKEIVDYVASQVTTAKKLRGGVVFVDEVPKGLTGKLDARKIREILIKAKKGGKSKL

Sequence of Albumin (Bos taurus) (P02769 whole entry, looked up): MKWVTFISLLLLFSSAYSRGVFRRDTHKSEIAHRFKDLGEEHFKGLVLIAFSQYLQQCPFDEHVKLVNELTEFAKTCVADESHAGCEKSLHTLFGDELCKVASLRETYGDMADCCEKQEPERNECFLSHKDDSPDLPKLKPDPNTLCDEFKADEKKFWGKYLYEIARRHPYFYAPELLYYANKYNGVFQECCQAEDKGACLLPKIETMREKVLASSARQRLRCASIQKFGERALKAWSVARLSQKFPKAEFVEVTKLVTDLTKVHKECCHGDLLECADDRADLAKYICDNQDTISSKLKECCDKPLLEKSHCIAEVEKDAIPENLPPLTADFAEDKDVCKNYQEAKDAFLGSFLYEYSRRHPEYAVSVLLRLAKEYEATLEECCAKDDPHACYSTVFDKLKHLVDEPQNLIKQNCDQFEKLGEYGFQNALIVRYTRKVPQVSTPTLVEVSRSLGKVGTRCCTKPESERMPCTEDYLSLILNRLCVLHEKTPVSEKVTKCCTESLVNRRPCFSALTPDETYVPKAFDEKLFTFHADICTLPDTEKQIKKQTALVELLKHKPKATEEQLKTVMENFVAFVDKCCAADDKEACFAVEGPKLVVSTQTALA
Sequence of Focal adhesion kinase 1 (Homo sapiens) (Q05397 whole entry, looked up): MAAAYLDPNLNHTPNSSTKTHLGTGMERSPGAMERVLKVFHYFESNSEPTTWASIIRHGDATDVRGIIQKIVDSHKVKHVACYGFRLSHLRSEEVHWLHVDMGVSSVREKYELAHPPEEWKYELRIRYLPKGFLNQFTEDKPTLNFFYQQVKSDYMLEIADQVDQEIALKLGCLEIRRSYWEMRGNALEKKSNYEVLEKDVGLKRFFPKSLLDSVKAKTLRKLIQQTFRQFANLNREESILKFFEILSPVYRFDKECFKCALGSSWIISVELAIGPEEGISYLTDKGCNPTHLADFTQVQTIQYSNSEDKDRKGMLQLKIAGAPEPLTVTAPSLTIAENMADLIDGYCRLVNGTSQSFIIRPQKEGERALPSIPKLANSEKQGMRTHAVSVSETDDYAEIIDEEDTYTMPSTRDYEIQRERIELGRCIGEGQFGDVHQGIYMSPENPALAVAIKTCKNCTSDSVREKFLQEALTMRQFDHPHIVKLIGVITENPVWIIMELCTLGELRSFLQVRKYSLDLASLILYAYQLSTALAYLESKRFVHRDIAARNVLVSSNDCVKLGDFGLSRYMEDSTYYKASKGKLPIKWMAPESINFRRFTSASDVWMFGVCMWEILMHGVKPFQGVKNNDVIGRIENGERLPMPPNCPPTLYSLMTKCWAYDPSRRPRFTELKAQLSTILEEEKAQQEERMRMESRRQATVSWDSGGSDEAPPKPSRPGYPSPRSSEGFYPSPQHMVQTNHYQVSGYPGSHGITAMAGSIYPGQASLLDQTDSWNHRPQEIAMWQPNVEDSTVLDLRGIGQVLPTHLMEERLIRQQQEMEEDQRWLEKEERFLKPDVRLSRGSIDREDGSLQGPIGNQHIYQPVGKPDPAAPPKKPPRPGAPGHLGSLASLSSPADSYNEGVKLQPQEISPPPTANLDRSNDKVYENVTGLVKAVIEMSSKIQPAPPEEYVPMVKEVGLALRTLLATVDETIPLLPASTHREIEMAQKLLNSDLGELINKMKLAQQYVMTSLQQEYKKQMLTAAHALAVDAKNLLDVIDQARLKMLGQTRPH
Sequence of Follistatin (Homo sapiens) (P19883 whole entry, looked up): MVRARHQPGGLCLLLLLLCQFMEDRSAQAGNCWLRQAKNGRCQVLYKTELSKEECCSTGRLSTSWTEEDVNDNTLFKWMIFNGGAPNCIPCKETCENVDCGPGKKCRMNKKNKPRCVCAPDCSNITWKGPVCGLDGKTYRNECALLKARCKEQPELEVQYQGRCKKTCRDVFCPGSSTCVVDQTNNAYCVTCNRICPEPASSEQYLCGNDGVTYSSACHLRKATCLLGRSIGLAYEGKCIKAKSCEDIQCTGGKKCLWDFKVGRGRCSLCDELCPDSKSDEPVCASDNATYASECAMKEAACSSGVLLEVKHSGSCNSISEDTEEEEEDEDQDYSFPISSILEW
Sequence of Concanavalin-A (Canavalia ensiformis) (P02866 whole entry, looked up): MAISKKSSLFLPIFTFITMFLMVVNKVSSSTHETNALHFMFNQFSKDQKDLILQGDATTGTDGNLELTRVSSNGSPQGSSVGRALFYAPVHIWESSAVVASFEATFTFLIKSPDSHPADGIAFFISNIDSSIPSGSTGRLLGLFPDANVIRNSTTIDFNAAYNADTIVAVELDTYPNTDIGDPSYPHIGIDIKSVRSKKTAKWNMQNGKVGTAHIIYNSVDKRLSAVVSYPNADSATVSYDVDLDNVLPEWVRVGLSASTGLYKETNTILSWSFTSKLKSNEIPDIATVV
Sequence of Fibroblast growth factor 2 (Homo sapiens) (P09038 whole entry, looked up): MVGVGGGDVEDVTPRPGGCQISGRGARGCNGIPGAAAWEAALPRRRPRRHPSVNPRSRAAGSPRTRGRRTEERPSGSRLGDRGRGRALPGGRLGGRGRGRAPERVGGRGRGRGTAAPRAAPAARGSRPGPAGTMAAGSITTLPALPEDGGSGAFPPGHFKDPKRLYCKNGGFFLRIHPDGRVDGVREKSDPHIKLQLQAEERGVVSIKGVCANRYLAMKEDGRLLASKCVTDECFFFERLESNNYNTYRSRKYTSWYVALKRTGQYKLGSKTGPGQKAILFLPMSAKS

Compound	composite z-score (Albumin (Bos taurus))	composite Z-score [1]	composite z-score [2]	composite z-score [3]	composite z-score [4]	composite z-score [5]	composite z-score [6]	composite z-score (Sam68 (KHDRBS1))	composite z-score [7]	composite z-score [8]	composite z-score [9]	composite z-score [10]	composite z-score [11]	composite z-score [12]	composite z-score [13]	composite z-score [14]	z-score [15]	composite z-score (Lefty1)	composite z-score [16]	z-score [17]
CC(=O)NCCCC[C@@H]1NC(=O)[C@@H]2C[C@H](C(=O)NCCCC[N+](C)(C)C)[C@H](c3cccc(OCCO)c3)N2C1=O	-0.134	0.0725 (inactive)	0.0426	-0.125	0.799	0.661	0.331	-1.33	0.349	-0.0028	1.5	-0.411	0.164	-1.39	1.4	1.57	-0.251	0.512	0.994	0.0595 (inactive)
C=CCOC(=O)[C@H]1[C@@H]2C(=O)O[C@@H](c3ccccc3)[C@@H](c3ccccc3)N2[C@@H](c2ccc(OCCOC(=O)[C@H]3C[C@H]4C(=O)N[C@@H](CCCCN(C)C)C(=O)N4[C@H]3c3ccc(O)cc3)cc2)[C@]12C(=O)Nc1ccccc12	-0.144	-0.168 (inactive)	0.272	-0.185	0.415	1.48	0.0568	1.29	1.21	1.1	-0.127	1.13	0.806	-0.104	1.43	1.59	-0.58	1.5	0.0515	-0.552 (inactive)
Cc1ccccc1C(O)C1C=CC2C(=O)N(Cc3ccccc3)C(=O)C2N1n1cnnc1 (stereo not given)	0.756	0.358 (inactive)	0.159	-0.137	0.71	0.774	-0.0065	1.01	-0.317	0.71	1.54	1.05	-0.0602	1.02	1.07	0.188	-0.478	0.694	0.429	1.39 (inactive)
CN(C)CCCCCCNC(=O)[C@@H]1C[C@@H]2C(=O)NCC(=O)N2[C@@H]1c1ccc(O)cc1	-0.671	2.25 (inactive)	0.173	-0.126	0.683	2.86	0.328	1.33	1.4	1.21	2.07	1.18	1.28	0.842	1.42	1.65	-0.736	1.68	0.974	0.335 (inactive)
CC(C)CNC(=O)[C@@]1(c2ccc([N+](=O)[O-])cc2)CC(=O)N(C(C)C)[C@@H]1c1ccc(CO)cc1	0.1	1 (inactive)	-0.273	-0.161	0.735	1.59	0.664	0.3	-2.39	0.0801	0.217	-0.467	-0.362	-1.2	0.272	-1.25	-0.0836	-0.455	0.486	1.18 (inactive)
Cc1ccc(S[C@]2(C(=O)NCC(C)C)CC(=O)N(C3CCCCC3)[C@@H]2c2ccc(CO)cc2I)cc1	0.812	0.209 (inactive)	-0.246	-0.0862	0.637	1.51	0.738	1.28	-0.0402	0.88	0.464	1.17	0.558	0.166	0.0905	-0.284	1.28	0.0839	0.752	1.22 (inactive)
COC(=O)[C@@]1(Cc2ccccc2)[C@H]2c3cc(C(=O)N(C)C)n(Cc4ccccn4)c3C[C@H]2CN1C(=O)c1ccccc1	0.723	0.146 (inactive)	0.127	0.269	0.971	3.31	1.22	1.03	-1.4	1.08	1.54	0.827	1.56	1.04	-0.226	-0.389	-0.128	-0.225	0.88	1.56 (inactive)
Cc1cc(C)c(C(O)C2C=CC3C(=O)N(c4ccccc4)C(=O)C3N2Nc2ccc([N+](=O)[O-])cc2)c(C)c1 (stereo not given)	1.06	-0.909 (inactive)	0.418	0.149	0.643	2.79	0.893	1.3	-0.224	1.19	0.945	1.22	0.434	1.02	1.08	0.504	-0.712	0.648	0.71	1.12 (inactive)
COc1ccc([Si](C)(C)[C@@H]2[C@@H](CCO)O[C@]3(C(=O)N(Cc4ccccc4)c4ccc(N5CCCCC5=O)cc43)[C@H]2C)cc1	0.375	-0.364 (inactive)	0.924	-0.108	0.08	0.72	0.0284	1.31	0.212	1.12	1.47	1.17	1.61	0.734	1.13	0.634	-0.167	0.788	0.184	0.0481 (inactive)
C=CCN1C(=O)[C@@]2(O[C@@H](CCn3cc([C@H](O)c4ccccc4)nn3)[C@H]([Si](C)(C)c3ccc(OC)cc3)[C@H]2C)c2cc(NC(=O)c3ccc(OC)cc3)ccc21	-0.105	-0.0277 (inactive)	-0.0932	-0.173	0.148	0.637	0.0719	1.03	0.271	0.713	0.623	0.931	0.386	0.0475	0.987	0.518	0.763	0.628	-0.191	0.427 (inactive)
CC(C)C(CO)N1C(=O)[C@@H]2[C@H]3C(=O)OCC=C[C@H]3OC23C=CCN(CCN2CCOCC2)C(=O)[C@@H]13 (stereo not given in full)	-0.36	-0.0157 (inactive)	-0.125	-0.164	-0.111	-0.332	-0.0765	0.0784	0.446	0.166	0.108	-0.438	-0.403	0.0835	0.418	-0.328	-0.0537	0.817	-0.467	-0.233 (inactive)
